KCNK9 block – human KCNK9 channel inhibition | Q9NPC2 | HEK293 KCNK9, FluxOR thallium flux fluorescence; hits give low values | B-score at 10 µM | 310,000 compounds, 1.2% hits;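 active means ratio B-score over 3 SD below the library mean, with starting fluorescence within 5 SD of its mean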;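 further: negative B-score means less thallium flux so channel inhibition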
TMEM16A act – activates or potentiates the mouse TMEM16A chloride channel; Q8BHY3; HEK293 TMEM16A/YFP-H148Q/I152L, iodide quench fluorescence; hits give low values; B-score at 10 µM; 340,000 compounds, 0.3% hits;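 active means fluorescence-ratio B-score plate-corrected deviation score at least 3 library SD below zero, with starting fluorescence score within 5 deviations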;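 further: channel opened by trigger with iodide after compound preincubation; score built on the fluorescence ratio of max minus min over baseline; more negative score means more quench and so TMEM16A activation or potentiation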
TMEM16A inh – mouse TMEM16A channel inhibition, primary screen; AID 588511; Q8BHY3; HEK293 TMEM16A/YFP iodide influx fluorescence, ionomycin; normalized B-score (activity score, 25-100; higher = stronger inhibition) at 10 µM; 310,000 compounds, 1.2% hits;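 active means ratio plate-corrected score three or more library SD toward inhibition, starting fluorescence score within five deviations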;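 further: score derived from kinetic fluorescence span divided by baseline fluorescence per well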
Kir21 inh – blocks the mouse Kir2.1 inward-rectifier potassium channel; B-score at 10 µM; P35561; AID 1672; HEK293-Kir2.1, FluxOR thallium flux fluorescence; hits give low values; 310,000 compounds, 0.85% hits;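 active means fluorescence ratio B-score at or below minus 3 SD of library scores, with starting-brightness B-score within 2 SD, cut at about -4.2 in these data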;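 further: channel flux triggered by added potassium and thallium sulfate stimulus; B-score of peak minus minimum fluorescence over baseline after thallium stimulus; more negative B-score means stronger Kir2.1 block with less thallium influx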
KCNK3 block – human KCNK3 channel inhibition, primary screen; B-score at 10 µM; CHO-KCNK3 thallium flux, FluxOR fluorescence; hits give low values; 340,000 compounds, 0.84% hits; AID 602410; O14649;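 active means B-score under library mean minus 4 SD, starting fluorescence ratio at most library mean plus 5 SD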;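 further: more negative B-score means stronger inhibition of thallium flux through KCNK3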
Target sequence (O14649 whole entry, looked up): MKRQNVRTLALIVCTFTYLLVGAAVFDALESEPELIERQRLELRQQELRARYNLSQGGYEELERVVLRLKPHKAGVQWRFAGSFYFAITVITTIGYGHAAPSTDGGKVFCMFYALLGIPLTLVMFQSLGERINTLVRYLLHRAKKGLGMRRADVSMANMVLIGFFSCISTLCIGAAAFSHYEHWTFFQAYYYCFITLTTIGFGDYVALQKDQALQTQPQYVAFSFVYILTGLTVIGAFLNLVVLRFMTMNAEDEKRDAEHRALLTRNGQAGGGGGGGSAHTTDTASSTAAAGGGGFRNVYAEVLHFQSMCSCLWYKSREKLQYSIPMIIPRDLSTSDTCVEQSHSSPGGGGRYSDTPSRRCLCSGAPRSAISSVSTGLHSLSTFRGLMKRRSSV
KCNK9 block conf – confirmation of human KCNK9 potassium channel inhibitors; shares compounds with KCNK9 block; HEK293 KCNK9 cells, FluxOR thallium flux fluorescence; inhibition, % at 10 µM; 4,900 compounds, 43% hits; AID 492992;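 active means thallium signal inhibited by more than 5 SD of the compound-free buffer control wells, on both duplicate plates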
Kir2-1 spec – tests whether KCNK9 modulators also affect mouse Kir2.1; shares compounds with KCNK9 block; AID 492993; 4,900 compounds, 4% hits; inhibition, % at 10 µM; Kir2.1 cells, FluxOR thallium flux fluorescence;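 active means thallium signal drop more than 5 SD beyond the mean of the no-compound control wells, seen in both duplicate plates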;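 further: signal is fluorescence rise after thallium addition divided by baseline fluorescence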
KCNK9 uninduced – non-induced cell nonspecific activity of KCNK9 modulators; shares compounds with KCNK9 block; non-induced KCNK9-HEK293, FluxOR thallium flux; inhibition, % at 10 µM; 4,900 compounds, 40% hits;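 active means thallium signal drop beyond 5 SD of the untreated control mean, on both duplicate plates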
A number is an active result; i = inactive; nt = no result given. Shown are actives, neighbours in structure and some others; about 3.5% of the full set was active somewhere.

SMILES | KCNK9 block | TMEM16A act | TMEM16A inh | Kir21 inh | KCNK3 block | KCNK9 block conf | Kir2-1 spec | KCNK9 uninduced
Cc1ccc(O)c(-c2cc(-c3ccccc3[N+](=O)[O-])[nH]n2)c1 | i | i | i | i | i | nt | nt | nt
CN(C)S(=O)(=O)c1ccc(C(=O)N2CC(=O)Nc3ccc(F)cc3C2c2ccc(F)cc2)cc1 (configuration not stated) | i | nt | i | i | i | nt | nt | nt
COCc1cc(Sc2ccc(Cl)cc2)nc(C)n1 | i | i | i | i | i | nt | nt | nt
COc1cc(/C=N/NC(N)=O)ccc1OCC(=O)Nc1cc(C)c(C)cc1Br | i | i | i | i | i | nt | nt | nt
COc1ccc(CCn2c(-c3ccc(OC)cc3)nc3c(c(=O)c4ccccc4n3C)c2=O)cc1 | i | i | i | i | i | nt | nt | nt
C/C=C1\COC(C(=O)NCc2ccccc2)(C(F)(F)F)C=C1C=C1CCCCC1 (configuration not stated) | i | i | i | i | i | i | i | i
CN(c1ccccc1)S(=O)(=O)c1cccc(NC(=O)C2=NN(c3ccccc3)C(=O)CC2)c1 | nt | i | nt | nt | i | nt | nt | nt
CN(C)CCn1c(=O)n(Cc2ccco2)c(=O)c2c3c(sc21)CCCCC3 | i | i | i | i | i | i | i | i
COC(=O)c1cc2c(ccn2-c2ccc(F)cc2)n1Cc1ccc(C#N)cc1 | -9.54 | i | i | i | i | 37.5% | i | 31.5%
CC(=O)NC(=S)Nc1ccc(N2CCOCC2)c(S(=O)(=O)Nc2cc(Cl)ccc2Cl)c1 | -15.2 | i | i | i | i | 66.5% | i | 27.0%
CN(C)CCn1c(=O)n(C2CCCCC2)c(=O)c2c3c(sc21)CCCCC3 | i | i | i | i | i | i | i | i
CCCn1c(SCC(=O)NC2CCCCC2)nnc1C1CC1 | i | i | i | i | i | nt | nt | nt
NNC(=O)c1sccc1OCc1cccc(C(F)(F)F)c1 | i | i | i | i | i | nt | nt | nt
COc1ccc(N2C(=O)CSC23C(=O)N2c4c(cccc43)C(C)=CC2(C)C)cc1 (configuration not stated) | -8.6 | i | i | i | i | i | i | 46%
COc1ccc(NC(=O)CN(C)Cc2cccs2)cc1Cl | -13 | i | i | i | -11 | 32% | i | 33%
O=C(CCC1CCCN(C2C3CC4CC(C3)CC2C4)C1)NCc1ccc(F)c(F)c1 (configuration not stated) | i | i | i | i | i | nt | nt | nt
Cc1nn2c(NCc3ccccn3)cc(C(C)(C)C)nc2c1-c1ccccc1 | i | i | i | i | i | i | i | i
COCCCn1c(=O)c2ccccc2n2c(=S)[nH]nc12 | i | i | i | i | i | nt | nt | nt
CCOCCCNC(=O)c1cn(CC)c2ccc(S(=O)(=O)N(C)C3CCCCC3)cc2c1=O | i | i | i | i | i | nt | nt | nt
O=C1OC(OC2CCCCC2)(c2ccccc2)c2ccccc21 (configuration not stated) | -18 | i | i | i | i | 76% | i | 60%
Cc1noc(C)c1S(=O)(=O)N(C)CC(=O)Nc1ccc(F)cc1 | -11.2 | i | i | i | i | i | i | i
CCc1ncc(C)[nH]1 | i | nt | i | i | nt | nt | nt | nt
c1ccc(-c2nc3ccccn3c2NCc2ccc3c(c2)OCO3)cc1 | i | i | i | i | i | nt | nt | nt
N#Cc1c2ccc(O)cc2n2ccccc12 | i | i | i | i | i | nt | nt | nt
COc1cc(/C=C2/C(=O)NN(c3ccc(C)c(Cl)c3)C2=O)cc([N+](=O)[O-])c1O | i | i | i | i | i | nt | nt | nt
SMILES | KCNK9 block | TMEM16A act | TMEM16A inh | Kir21 inh | KCNK3 block | KCNK9 block conf | Kir2-1 spec | KCNK9 uninduced
CCCn1c(NC(=O)c2ccc(Cl)c(S(=O)(=O)N3CCCC3)c2)nc2ccccc21 | -8.9 | i | i | i | i | 40% | i | i
Cc1cccc([N+](=O)[O-])c1NC(=O)CSc1nnc2ccccn12 | nt | i | nt | nt | i | nt | nt | nt
C[C@@H](CSc1ccc(Br)cc1)CN1CC[C@H](C(C)(C)C)CCC1=O | nt | i | nt | nt | i | nt | nt | nt
CC1Oc2cc3oc4c(O)c(O)ccc4c(=O)c3c(O)c2C1(C)C (configuration not stated) | i | i | 100 | i | i | i | i | i
COC(=O)c1ccccc1NC(=O)CCC(=O)N1CC(C)Oc2ccc(C)cc21 (configuration not stated) | i | i | i | i | i | i | i | i
C/C(=N/OC(=O)c1ccccc1Br)c1ccc(C)cc1 | -12 | i | 25 | i | i | 58% | i | 34%
O=C1ON=C(c2ccc(Cl)cc2)/C1=C/c1ccc(O)cc1 | i | nt | i | -6.1 | nt | i | i | i
CCOC(=O)C1CCN(Cc2coc3c(Cl)cc(Cl)cc3c2=O)CC1 | i | i | i | i | i | i | i | i
O=C(Cn1cnc(S(=O)(=O)N2CCCC2)c1)Nc1cccc(F)c1 | i | i | i | i | i | nt | nt | nt
COc1ccccc1CC(=O)N1CCN(c2ccccc2F)CC1 | i | i | i | i | i | nt | nt | nt
Cc1cc(OCCN2CCC(Cc3ccccc3)CC2)ccc1[N+](=O)[O-] | i | i | i | i | i | i | i | i
CCNC(=S)NNC(=O)c1cc(Br)cs1 | i | i | i | i | i | nt | nt | nt
O=C(Nc1nnc(SCc2ccccn2)s1)C1CC(=O)N(c2ccc(F)cc2)C1 (configuration not stated) | i | i | i | i | i | nt | nt | nt
C=CCS/C(=N\n1cnc2ccccc2c1=O)N1CCCCC1 | i | i | i | i | i | nt | nt | nt
O=C(Nc1ccc(F)cc1F)c1sccc1SCc1cccc(C(F)(F)F)c1 | -12 | i | i | i | i | 68% | 42% | 50%
COc1ccccc1OCC(=O)NNC(=O)CCCC(=O)NNC(=O)COc1ccccc1OC | i | i | i | i | i | nt | nt | nt
O=c1sc2ccccc2n1CCOc1ccccc1 | i | nt | i | i | i | nt | nt | nt
CC(C)(C)c1ccc(S(=O)(=O)NCC(=O)N2CCCC2)cc1 | i | i | i | i | i | nt | nt | nt
O=C(NNc1ccccc1C(F)(F)F)c1sccc1Br | -8.7 | i | i | i | i | 44% | i | i
Cc1c(-n2c(SCC(=O)C(C)(C)C)nc3ccccc3c2=O)c(=O)n(-c2ccccc2)n1C | i | i | i | i | i | nt | nt | nt
CC1Cc2ccccc2N1C(=S)NC1CCCC1 (configuration not stated) | i | i | i | i | i | i | i | i
c1ccc(CSc2nnnn2-c2ccc3c(c2)OCCO3)nc1 | i | i | i | i | i | nt | nt | nt

Screening results as filed in PubChem.
